# Screening results as filed in PubChem.
# GRK2 aptamer HTS: blocks RNA aptamer binding to human GRK2; P25098; bead flow cytometry, FAM-aptamer displacement from GRK2; inhibition of aptamer binding, % at 10 µM; actives 0.59% (n = 330,000);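 active means inhibition of aptamer binding above 40%, roughly 3 SD of noise, on plates passing a quality check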;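 further: median bead fluorescence of bound FAM aptamer so fluorescent compounds give negative values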
# Target sequence (P25098 whole entry, looked up): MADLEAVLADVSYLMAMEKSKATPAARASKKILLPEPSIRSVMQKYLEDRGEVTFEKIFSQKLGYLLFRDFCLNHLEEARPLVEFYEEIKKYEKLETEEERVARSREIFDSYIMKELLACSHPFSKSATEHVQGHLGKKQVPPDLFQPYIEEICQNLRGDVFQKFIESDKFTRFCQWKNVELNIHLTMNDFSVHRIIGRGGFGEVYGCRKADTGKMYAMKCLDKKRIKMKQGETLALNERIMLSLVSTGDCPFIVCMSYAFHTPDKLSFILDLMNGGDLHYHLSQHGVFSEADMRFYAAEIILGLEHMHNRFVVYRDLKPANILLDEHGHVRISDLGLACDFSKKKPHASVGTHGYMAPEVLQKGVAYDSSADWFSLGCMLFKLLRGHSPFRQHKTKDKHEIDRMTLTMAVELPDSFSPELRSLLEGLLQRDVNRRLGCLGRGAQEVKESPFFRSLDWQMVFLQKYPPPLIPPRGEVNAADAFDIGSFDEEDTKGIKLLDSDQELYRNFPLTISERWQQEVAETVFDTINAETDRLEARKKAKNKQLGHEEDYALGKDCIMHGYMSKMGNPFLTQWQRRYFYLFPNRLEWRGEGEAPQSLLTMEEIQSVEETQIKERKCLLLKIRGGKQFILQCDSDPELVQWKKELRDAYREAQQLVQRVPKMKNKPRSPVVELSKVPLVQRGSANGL
# MEKK3 PB1 HTS: raises or lowers MEK5 binding to the human MEKK3 PB1 domain | Q99759 | bead-based flow cytometry, Alexa488-MEK5 binding to MEKK3; actives lie on both sides; 0 = blocked by unlabeled MEK5, 100 = vehicle | binding response (% of control), % at 10 µM | actives 1.4% (n = 290,000);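 active means binding response more than 3 SD above or below the average of its plate-row segment, actives on both sides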;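 further: Alexa488 bead fluorescence after subtracting the streptavidin-only scavenger bead signal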
# MEKK2wt PB1 HTS: raises or lowers MEK5 binding to wildtype human MEKK2 PB1 domain | Q9Y2U5 | bead flow cytometry, Alexa488-MEK5 binding to MEKK2 WT; actives lie on both sides | binding response (% of control), % at 10 µM | actives 1.1% (n = 290,000) | AID 1531; in the data active means binding response below about 67% or above about 130%
# MEKK2mut PB1 HTS: signal of MEK5 binding to mutant human MEKK2 PB1 domain; bead flow cytometry, Alexa488-MEK5 binding to MEKK2 mutant; AID 1530; actives 0.35% (n = 290,000); percent response, % at 10 µM; in the data active means percent response above about 24%, passing the limit was not always enough
# MEKK2wt confirm: raises or lowers MEK5 binding to wildtype human MEKK2, retest; shares compounds with MEKK3 PB1 HTS; bead flow cytometry, Alexa488-MEK5 binding to MEKK2 WT; actives lie on both sides; binding response (% of control), % at 10 µM; AID 1892; actives 2.4% (n = 5,900); in the data active means binding response below about 16% or above about 210%; inactive means in between
# MEKK2mut confirm: signal of MEK5 binding to mutant human MEKK2, retest | actives 2% (n = 5,900) | shares compounds with MEKK3 PB1 HTS | percent response, % at 10 µM | bead flow cytometry, Alexa488-MEK5 binding to MEKK2 mutant | AID 1893; in the data active means percent response mostly above about 71%, no sharp cut-off; inactive means mostly below about 38%;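 further: higher means compound restores mutant binding toward wildtype level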
# MEKK3 confirm: confirmation of inhibitors of MEK5 binding to human MEKK3. actives 1.8% (n = 5,900). bead flow cytometry, Alexa488-MEK5 binding to MEKK3; stronger effect = lower value. binding response (% of control), % at 10 µM. shares compounds with MEKK3 PB1 HTS;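 active means binding response below 72% of control, or above a set upper limit, though filed actives all read lower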;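 further: 100% = DMSO only wells and 0% = binding blocked by excess unlabeled MEK5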
# * marks the source's active call; other numbers are inactive results; · = not tested or not shown; [ ] = another dose, or the depositor's remark. Hits are enriched below; roughly 2.5% of the tested compounds scored in any of these assays.
SMILES,GRK2 aptamer HTS,MEKK3 PB1 HTS,MEKK2wt PB1 HTS,MEKK2mut PB1 HTS,MEKK2wt confirm,MEKK2mut confirm,MEKK3 confirm
CC1(C)CC(=O)C(C=Nc2ccncc2)=C(O)C1,1.0,0.0*[inhibitor],-7.0*[inhibitor],-23.0,98.0,-6.0,96.0
Cc1ccc(Nc2ncnc3c2nnn3Cc2ccccc2)cc1,0.0,132.0*,134.0,29.0,104.0,1.0,103.0
CCN(CC(=O)Nc1ccccc1SC)Cc1nc2ccccc2c(=O)[nH]1,1.0,89.0,84.0,-22.0,·,·,·
COc1ccc(CNCc2cn(-c3cccc(F)c3)nc2-c2ccc(C)o2)cc1,0.0,101.0,168.0*,26.0,172.0,31.0,109.0
Cc1ccc(S(=O)(=O)Nc2ccc(-c3nc4ccc(C)cc4s3)cc2)cc1,12.0,151.0*,107.0,0.0,106.0,3.0,105.0
COc1cc(C(=O)NCCC(=O)NCc2c(F)cc(F)cc2F)cc(OC)c1OC,1.0,101.0,102.0,4.0,·,·,·
O=C(Cc1ccc(Cl)cc1)NCCCNC(=O)c1cccnc1,3.0,99.0,100.0,6.0,·,·,·
O=[N+]([O-])c1ccc(/C=N/Nc2ccc3ccccc3c2)o1,3.0,88.0,2.0*[inhibitor],-2.0,103.0,1.0,100.0
COc1ccc(C(=O)NCc2n[nH]c(=S)n2-c2ccccc2)cc1OC,1.0,-1.0*[inhibitor],-5.0*[inhibitor],-40.0,110.0,11.0,107.0
CC(C)(C)NC(=O)NC(=O)COC(=O)c1ccc2c(c1)S(=O)(=O)N=C1CCCCCN12,0.0,147.0*,103.0,3.0,102.0,11.0,99.0
CC[C@@]1(C(=O)OC)N[C@H](CN(C)C(=O)Nc2ccccc2)[C@@H]2C(=O)N(Cc3ccccc3)C(=O)[C@@H]21,1.0,·,·,·,·,·,·
CCCN1CCN(CCCNC(=O)c2ccc3c(c2)NC(=O)c2ccccc2S3)CC1,0.0,101.0,109.0,3.0,·,·,·
CCc1cc2cc(C)ccc2nc1SCC(=O)Nc1cc(C)on1,0.0,128.0*,95.0,2.0,104.0,4.0,104.0
COc1ccc2c(CSc3nc4nc(C)cc(C)n4n3)cc(=O)oc2c1,1.0,122.0*,123.0,6.0,97.0,-3.0,100.0
CC(=O)c1c(C(C)=O)c(C)n(-c2ccc(C(=O)O)cc2)c1C,0.0,106.0,107.0,7.0,·,·,·
COC(=O)c1ccc(C(=O)OC)c(NC(=O)CN2CCCCC2)c1,2.0,99.0,102.0,-2.0,·,·,·
COc1ccc(NC(=O)c2sc3nc(Cc4ccccc4)cc(C(F)(F)F)c3c2N)cc1OC,4.0,159.0*,110.0,2.0,39.0,-25.0,35.0*
Cc1ccc(C)c(NC(=O)CN(C)C(=O)COc2cccc3c2OC(C)(C)C3)c1,1.0,·,·,·,·,·,·
CCN1CCN(c2cc(C)c3cc(NC(=S)NCCCN4CCc5ccccc5C4)ccc3n2)CC1,0.0,117.0,177.0*,21.0,169.0,52.0,107.0
Nc1nn(-c2ccccc2)c(N)c1N=Nc1ccccc1,0.0,97.0,101.0,-2.0,·,·,·
Cc1ccc(NC(=O)COC(=O)C2(c3ccc(Cl)cc3)CCCC2)cc1,0.0,153.0*,121.0,1.0,103.0,3.0,103.0
CN(C)CCNC(=O)c1ccc2c(=O)n(Cc3ccc(Cl)cc3)c(=S)[nH]c2c1,0.0,111.0,138.0*,25.0*,115.0,10.0,105.0
CCOC(=O)c1[nH]c2ccccc2c1NC(=O)c1cc(OC)c(OC)c(OC)c1,0.0,98.0,110.0,8.0,·,·,·
C=CC[N+]1(CC(=O)NCc2ccc(NC(C)=O)cc2)CCOCC1,1.0,110.0,104.0,1.0,·,·,·
CCOC(=O)C1=C(c2ccccc2)NC(N)=NC1c1ccc(OCc2ccc(Cl)cc2)c(OC)c1 (stereo not drawn),0.0,105.0,248.0*,82.0*,251.0*,121.0*,112.0
SMILES,GRK2 aptamer HTS,MEKK3 PB1 HTS,MEKK2wt PB1 HTS,MEKK2mut PB1 HTS,MEKK2wt confirm,MEKK2mut confirm,MEKK3 confirm
O=C(CN1CCN(S(=O)(=O)c2cccc(Cl)c2)CC1)NCC1(N2CCOCC2)CCCCC1,0.0,·,·,·,·,·,·
C=CCNc1ccccc1S(=O)(=O)NCc1ccccc1,0.0,·,·,·,·,·,·
CCOC(=O)c1ccc(NC(=S)NC2CCCC2)cc1,5.0,65.0*[inhibitor],95.0,-1.0,99.0,-2.0,99.0
Cc1cccc(N2CCN(C(=O)CN3C(=O)C4CC=CCC4C3=O)CC2)c1C (stereo not drawn),1.0,67.0*[inhibitor],85.0,-2.0,96.0,4.0,101.0
O=S(=O)(c1ccc(F)cc1)N1CCN(c2ncccn2)CC1,0.0,134.0*,118.0,28.0,108.0,10.0,109.0
COC(=O)N1C(=O)[C@](c2ccccc2)(C2CCCC2)N1C(=O)OC,2.0,100.0,96.0,30.0*,100.0,-4.0,98.0
Cc1cc(C)cc(NC(=S)NCc2cccnc2)c1,2.0,142.0*,109.0,0.0,101.0,0.0,99.0
CCC1CSC(Nc2ccc(C(=O)/C=C/c3ccc(Br)cc3)cc2)=N1 (stereo not drawn),0.0,105.0,116.0,-1.0,·,·,·
COc1cc(OC)c(C2Nc3ccccc3NC3=C2C(=O)CC(C)(C)C3)cc1OC (stereo not drawn),0.0,109.0,111.0,7.0,·,·,·
CCCCN(C)C(=S)Nc1ccc2nc(N3CCN(CC)CC3)cc(C)c2c1,0.0,102.0,115.0,6.0,·,·,·
O=S(=O)(Nc1cccc(-n2cnnn2)c1)c1cc(Br)ccc1Br,4.0,100.0,99.0,0.0,·,·,·
OC(CN1CCN(c2ccccn2)CC1)Cn1c2ccc(Cl)cc2c2cc(Cl)ccc21 (stereo not drawn),2.0,111.0,137.0*,13.0,132.0,15.0,106.0
CCOC(=O)N1CCN(S(=O)(=O)c2ccc(C(=O)N(CCCN(C)C)c3nc4ccc(CC)cc4s3)cc2)CC1,0.0,102.0,133.0,19.0,·,·,·
COc1ccccc1C(=O)Nc1ccc2c(c1)nc(CN1CCN(C(C)=O)CC1)n2C,0.0,67.0*[inhibitor],68.0,-12.0,106.0,3.0,104.0
Cc1cc(N2CCN(C)CC2)nc2ccc(NC(=S)NCCCN3CCc4ccccc4C3)cc12,0.0,117.0,173.0*,44.0,142.0,25.0,102.0
Cc1cc(C)c(C)c(S(=O)(=O)N2CCN(C(=O)c3ccccn3)CC2)c1C,0.0,·,·,·,·,·,·
CCOc1ccc(N=Nc2c(=O)[nH]n3c(=O)c4c([nH]c23)CCCC4)cc1,2.0,103.0,101.0,1.0,·,·,·
Cc1cccc(C(C)C)c1NC(=O)COC(=O)CNS(=O)(=O)c1ccccc1,0.0,·,·,·,·,·,·
O=C(Nc1ccc(Cl)cc1)Nc1ccccc1CC[N+](=O)[O-],0.0,4.0*[inhibitor],6.0*[inhibitor],-19.0,105.0,-3.0,100.0
